# In all, about 2,300 compounds went through this assay and about 550 (24%) were called active. How the calls were made is not given here. Not all results are given here. Where a call stands in place of a potency, no number is given. Potency and affinity values are given separately.
# Assay: Vero E6 cell cytotoxicity, dose response, cytotoxicity control for non-replicating M. tuberculosis project, secondary assay (AID 492998)
# Conditions: series mostly up to 20 µM
row,SMILES,outcome
1,CCN(CC)c1ccc(-c2sc(Nc3ccccc3)n[n+]2-c2ccc(F)cc2)cc1,inactive
2,Cc1cc(C(=O)N/N=C/c2cccc(Cl)c2Cl)no1,inactive
3,CSc1ccc(NC(=O)Nc2cccn(Cc3ccccc3)c2=O)cc1,inactive
4,CCN(CC)c1ccc(NC2CC(=O)N(CCc3ccc(OC)cc3)C2=O)cc1 (stereo not given),inactive
5,CN1C(c2ccccc2)CC(=NO)CC1c1ccccc1 (stereo not given),inactive
6,COc1ccc(-c2nnc(SCC(C)C)o2)cc1,inactive
7,COc1ccc(-c2nnc(NC(=O)C3=COCCO3)o2)cc1,inactive
8,O=C(COc1ccccc1)Nc1nnc(-c2ccc3c(c2)CCCC3)o1,inactive
9,O=C(CNC(=O)c1ccc(Br)cc1)c1ccc(Br)cc1,inactive
10,COC(=O)COc1ccc(-c2ccc(F)cc2)cc1C=O,inactive
11,CC(=O)Nc1ccc(OC(=O)c2ccc(Br)c([N+](=O)[O-])c2)cc1,inactive
12,CC(C)C1O/C(=N/C(=O)Nc2ccc(Cl)c(Cl)c2)NC1=O (stereo not given),inactive
13,COc1n[nH]c(C(=O)Nc2cc(F)ccc2C)c1[N+](=O)[O-],inactive
14,CC(C)(C)NC(=O)COC(=O)c1snc(C(=O)NC2CCCCC2)c1N,inactive
15,COc1ccc(NC(=O)COc2ccc3c(c2)CCC3)cc1,inactive
16,O=C(OCC(=O)c1c[nH]c2ccccc12)c1ccc([N+](=O)[O-])s1,inactive
17,O=C(CN1CCOCC1)N/N=C/c1ccc(-c2ccc(Br)cc2)o1,inactive
18,O=C(CCSc1nnc(-c2ccncc2)o1)Nc1cccc(Cl)c1,inactive
19,CCc1ccc(OCCCC(=O)Nc2nccs2)cc1,inactive
20,CSc1ccc(C(=O)C2CCCN(Cc3cc4ccccc4[nH]3)C2)cc1 (stereo not given),inactive
21,COc1ccc(C(=O)C2CCCN(C(=O)c3ccc(CSC)o3)C2)cc1F (stereo not given),inactive
22,O=C(CCS(=O)(=O)c1ccc(Cl)cc1)Oc1ccc2c(c1)OCO2,inactive
23,CC1=NN(C(=O)COc2ccccc2)C(O)(c2ccccc2)C1 (stereo not given),inactive
24,CC(Cc1cccs1)NC(=O)c1cccc(Cl)c1 (stereo not given),inactive
25,Cc1ccc(C(=O)Oc2cccc(-n3cnnn3)c2)cc1,inactive

row,SMILES,outcome
1,CCc1ccc(NC(=O)C(=O)NNC(=O)c2cccc(OC)c2)cc1,inactive
2,CCOC(=O)c1csc(-c2snnc2C)n1,inactive
3,O=C(NNC1=C(C(=O)C(F)(F)F)CCC1)c1ccccc1Cl,inactive
4,N#CC1=C(N)Oc2n[nH]c(-c3cccnc3)c2C1c1ccc([N+](=O)[O-])o1 (stereo not given),inactive
5,Cc1c(-c2ccc(Br)cc2)nc2ccccn12,inactive
6,CCOC(=O)c1c(C)nc2cc(C)ccn12,inactive
7,Cc1ccc(-c2nc3ccccn3c2Nc2ccccc2)o1,inactive
8,Cc1ccc(-c2nnc(NC3CCCC3)s2)cc1,inactive
9,FC(F)(F)c1ccc(-c2nnc(-c3cccnc3)o2)cc1,inactive
10,CCOC(=O)c1ccc(N=CC2=C(O)CC(C)(C)CC2=O)cc1,inactive
11,O=C(c1nnc(-c2ccc(Cl)cc2)o1)C1CCCC1,inactive
12,COc1ccc(CNC(=O)COC(=O)C2CC3C=CC2C3)cc1 (stereo not given),inactive
13,CSc1ccc(COC(=O)CCS(=O)(=O)c2ccc(C)cc2)cc1,inactive
14,Cc1cc(OCCCn2ccnc2)ccc1C(C)C,inactive
15,C=C1Cn2c(nnc2-c2ccc(Cl)cc2)S1,inactive
16,Cc1cccc(OC(=O)c2ccc3nccnc3c2)c1,inactive
17,CCOC(=O)CN(C#N)c1nc(N(C)C)nc(N(C)C)n1,inactive
18,Cc1cc(OCCCCn2ccnc2)cc(C)c1Cl,inactive
19,O=C(COC(=O)c1ccccc1Br)Nc1ccccc1F,inactive
20,O=C(NCc1ccc2c(c1)OCO2)c1ccc(Cl)s1,inactive
21,Cc1cccc(Cn2ccc(NC(=O)c3ccc4c(c3)OCO4)n2)c1,inactive
22,CCc1ccc(NC(=O)COc2ccc3c(c2)OCO3)cc1,inactive
23,CCOC(=O)c1csc(COc2ccc(OC)cc2)n1,inactive
24,CC1(c2nnc(Cc3ccccc3)o2)CC(c2ccccc2[N+](=O)[O-])=NO1 (stereo not given),inactive
25,Cc1ccc(C(=O)Nc2nccs2)cc1,inactive

row,SMILES,outcome
1,Cc1ccc(CNC(=O)c2cnccn2)cc1,inactive
2,CN1C(=O)CC(N2CCC(c3nc4ccccc4s3)CC2)C1=O (stereo not given),inactive
3,O=C(CNC(=O)c1ccccc1F)OCc1csc(-c2ccccc2)n1,inactive
4,O=C(CCSc1ccc(Cl)cc1)NC1CCCC1,inactive
5,FC(F)c1nnc2ccc(Cl)nn12,inactive
6,Cc1ncsc1CCOC(=O)c1ccc([N+](=O)[O-])cc1,inactive
7,CN(C)S(=O)(=O)c1ccc(C(=O)Oc2ccccc2)cc1,inactive
8,CCOC(=O)c1c(-c2ccc(C)o2)csc1NC(=O)CN1CCCCC1,inactive
9,O=C(NNC(=O)C12CC3CC(CC(C3)C1)C2)c1cnccn1,inactive
10,O=C(NC(=S)NNC(=O)[C@H]1C[C@@H]1c1ccccc1)c1cccc(F)c1,inactive
11,O=C(Nc1ncccc1O)c1ccc(Oc2ccccc2)cc1,inactive
12,O=C(OCC(=O)C12CC3CC(CC(C3)C1)C2)c1ccccn1,inactive
13,O=C(COc1ccc(Cl)cc1)NNC(=O)c1ccccn1,inactive
14,O=C(N/N=C/c1ccc[nH]1)c1cccnc1,inactive
15,COc1ccc(OCC(=O)NNC(=O)c2ccccn2)cc1,inactive
16,COc1ccc(C(=O)N/N=C/c2cccc3cccnc23)cc1,inactive
17,COc1cccc2[nH]c3c(Cl)ncnc3c12,inactive
18,CC1CCCN(CCSc2ccc(Cl)cc2)C1 (stereo not given),inactive
19,O=C(COc1ccc2ccccc2c1)Nc1ccncc1,inactive
20,O=C1C=CC(=O)N1N(c1ccccc1)c1ccccc1,inactive
21,O=C(c1cccc2cccc(O)c12)N1CCCCC1,inactive
22,Cn1c(SCc2c(F)cccc2Cl)nc2c(c1=O)SCC2,inactive
23,Cc1cccc(NC(=O)CCSc2nnc(Cc3ccccc3)o2)c1,inactive
24,O=C(COC(=O)CCC(=O)c1ccc(F)cc1)Nc1ccc(F)cc1F,inactive
25,CC(/C=C/c1ccco1)=N/NC(=O)c1ccc(C)nc1,inactive

row,SMILES,outcome
1,COc1ccc(OCC(=O)N/N=C2\CCc3ccccc32)cc1,inactive
2,CCOc1ccccc1NC(=O)COn1nnc2ccc(Cl)cc21,inactive
3,COc1ccc(CN=C(C#N)C2=C(O)c3ccccc3C2=O)cc1,inactive
4,COc1cccc(NC(=O)c2cnc(SC)nc2)c1,inactive
5,COc1cccc(NC(=O)c2ccc(C(=O)c3ccccc3)o2)c1,inactive
6,C(#CCN1CCOCC1)COCc1ccccc1,inactive
7,O=c1cc(C(F)(F)F)[nH]c2c(C(F)(F)F)cccc12,inactive
8,O=C(Nc1ncc2c(n1)-c1ccccc1OC2)c1ccc(F)cc1,inactive
9,O=C(Nc1nnc(C2=COCCO2)o1)c1ccc(F)cc1,inactive
10,CCOC(=O)CNCCC(=O)c1ccc(Br)cc1,inactive
11,COc1ccc(S(=O)(=O)NCc2ccc3c(c2)cc(C)n3C)cc1,inactive
12,NC(N)=Nc1nc(-c2ccccc2)c2ccccc2n1,inactive
13,COC(=O)COc1ccc(-c2nn(C)c(=O)c3ccccc23)cc1,inactive
14,COC(=O)[C@H](CC(C)C)NC(=O)NCCC1=CCCCC1,inactive
15,O=C(NCc1cccs1)c1cc(-c2ccc(O)cc2)on1,inactive
16,CC1CCN(CCOCCSc2ccc(Cl)cc2)CC1,inactive
17,CCOc1ccc(-c2ccc(SCC)nn2)cc1,inactive
18,O=C(CCSc1ccccn1)c1ccccc1,inactive
19,Nc1c(C(=O)NC2CCCCC2)nsc1C(=O)OCC(=O)NC1CCCCC1,inactive
20,CCC(C)c1ccc(OCCn2ccnc2)cc1 (stereo not given),inactive
21,O=C(N/N=C/C(Br)=C/c1ccccc1)c1cnccn1,inactive
22,O=C(N/N=C/C(Br)=C/c1ccccc1)c1ccncc1,inactive
23,O=C(Cc1ccccc1)Nc1ccc(C(=O)NCC2COc3ccccc3O2)cc1 (stereo not given),inactive
24,O=C(NCc1ccc(Cl)cc1)c1n[nH]c([N+](=O)[O-])c1Cl,inactive
25,CCOc1ccc(NC(=O)COc2ccc3c(c2)OCO3)cc1,inactive

row,SMILES,outcome
1,CC(C)(C)c1ccccc1OCCOCCN1CCCCCC1,inactive
2,Cc1ccc(C(=O)NCCOc2cccc(C)c2)cc1,inactive
3,Cc1cccc(OCCCCc2c(C)n[nH]c2C)c1,inactive
4,Cc1cc(OCc2cc(C(=O)N(C)CCc3cnn(C)c3)no2)cc(C)c1Cl,inactive
5,COc1cccc(COC(=O)c2sc3nc4n(c(=O)c3c2C)CCC4)c1OC,inactive
6,CCOc1ccc(OCCSc2ccc(S(=O)(=O)N3CCN(C)CC3)cn2)cc1,inactive
7,O=C(CCN1CCOCC1)c1ccc(Br)cc1,inactive
8,Cc1cc(C(=O)N/N=C/C=C/c2ccccc2)c(C)o1,inactive
9,Nc1ccc2c(c1)oc1ccccc12,inactive
10,CCCc1nnc(-c2ccc(OC)cc2)o1,inactive
11,Cc1ccc(SCCC(=O)OCC(=O)NCC2CCCCC2)cc1,inactive
12,NC(=O)CN1CCN(C2CC(=O)N(CCc3ccccc3)C2=O)CC1 (stereo not given),inactive
13,NNC(=O)COc1cccc(Oc2ccccc2)c1,inactive
14,CCOC(=O)COc1ccc2c3c(c(=O)oc2c1C)CCC3,inactive
15,O=Cc1coc2ccc3ccccc3c2c1=O,inactive
16,O=C(OCc1ccc([N+](=O)[O-])cc1)c1ccc2ccccc2n1,inactive
17,Cc1cc(C=C2C(=O)N(C)C(=S)N(C)C2=O)c(C)n1-c1cccnc1,inactive
18,Cc1ccc2nc(C)c3c(c2c1)SCC3,inactive
19,CCCCCCn1c(=O)c(C(=O)Nc2nnc(C)s2)c(O)c2ccccc21,inactive
20,CCOC(=O)Cc1csc(NC(=O)COc2ccc3c(c2)CCC3)n1,inactive
21,CCCCn1c(=O)c(C(=O)Nc2nnc(C(C)C)s2)c(O)c2ccccc21,inactive
22,O=C(NC(=S)N1CCN(C/C=C/c2ccccc2)CC1)c1ccco1,inactive
23,Brc1ccc(-c2ccc(CNCc3ccccn3)o2)cc1,inactive
24,Cc1ccccc1OCCCCc1c(C)n[nH]c1C,inactive
25,O=C(COC(=O)CC12CC3CC(CC(C3)C1)C2)Nc1cccnc1Cl,inactive
